Data taken from PubChem BioAssay.
Activity calls are given as the source filed them. Unless noted, the rule behind the calls is not given here.

Legend:
[1] = system: Wnt5a (protein binding on small-molecule microarray); test: small molecules binding Wnt5a protein – biophysical, small-molecule microarray, 635/667 nm fluorescence, primary screen (AID 1142); details: 635 nm fluorescence, higher = more signal;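 note: fluorescence read at 667 nm with signal to noise per printed feature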
[2] = ATP-based viability of Huh7 replicon cells – cell-based, CellTiter-Glo luminescence, basal, 48 h, cytotoxicity control for HCV replication inhibitor project, primary screen (AID 1143); details: higher = more signal, called active from +8 up or from −8 down;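 note: Huh7 hepatoma cells carrying a hepatitis C replication reporter with no stimulus; test concentration not given here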
[3] = Pseudomonas biofilm growth suppression – PAO1 strain, BacTiter-Glo luminescence, LB-PBS, primary screen (AID 1144); details: P. aeruginosa PAO1 biofilm, 12 h, higher = more signal
[4] = basal CRE-LacZ reporter activity in PC12 – cell-based, unstimulated, primary screen (AID 1145); details: no forskolin, luminescence, 4.5 h, higher = more signal, called active from +8 up or from −8 down
[5] = forskolin-driven CRE-LacZ activity in PC12 – cell-based, CRE-LacZ reporter, forskolin-stimulated, primary screen (AID 1146); details: luminescence, 4.5 h, higher = more signal, called active from +8 up or from −8 down;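 note: PC12 cells with 6xCRE LacZ reporter stimulated by forskolin 10 µM; beta-galactosidase reporter signal reflecting CREB driven transcription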
[6] = target: Streptavidin (Streptomyces avidinii) (UniProt P22629); test: compounds binding control protein streptavidin – biophysical, small-molecule microarray, 635/667 nm fluorescence, artefact control for SMM compound annotation, primary screen (AID 1147); details: higher = more signal;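 note: signal reflects streptavidin binding to arrayed compounds as a control protein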
[7] = probe aInhba binding on compound microarray – biochemical, small-molecule microarray, 635/667 nm fluorescence, primary screen (AID 1148); details: higher = more signal;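 note: score merges 667nm spot fluorescence with signal-to-noise for antibody binding to printed compounds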
Torsin-1A (Homo sapiens) [8] = target: Torsin-1A (Homo sapiens) (UniProt O14656); test: TOR1A wild-type binding on microarray – cell lysate, small-molecule microarray, lysate, 635/667 nm, primary screen (AID 1149); details: COS7 hTOR1A-WT lysate, 635 nm fluorescence, higher = more signal
Torsin-1A (Homo sapiens) [9] = target: Torsin-1A (Homo sapiens) (UniProt O14656); test: torsin A mutant lysate binding on microarrays – cell lysate, small-molecule microarray, COS7 lysate, 635/667 nm fluorescence, primary screen (AID 1150); details: COS7 hTOR1A mutant lysate, 635 nm fluorescence, higher = more signal;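 note: score pools 667 nm emission and signal to noise measuring lysate protein binding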
[10] = system: Sonic hedgehog protein (Shh); test: Sonic hedgehog microarray binding compounds – biochemical, small-molecule microarray, 635/667 nm fluorescence, primary screen (AID 1151); details: 635 nm fluorescence, higher = more signal;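 note: Shh protein binding to compounds spotted on small-molecule microarray slides; score combines spot fluorescence intensity with signal-to-noise across triplicate slides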
[11] = optical density shifts of acrAB sulA E. coli – strain DRC41, OD650, 48 h, E. coli filamentation inducer project, primary screen (AID 1152); details: higher = more signal, called active from +8 up or from −8 down;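 note: E. coli MC1000 strain DRC41 lacking acrAB efflux pump and sulA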
[12] = probe aLefty1 binding on compound microarray – biochemical, small-molecule microarray, 635/667 nm fluorescence, primary screen (AID 1153); details: higher = more signal;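 note: score merges spot fluorescence with signal-to-noise ratio from the scanned slide images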
[13] = plasmodial surface anion channel blockers, osmotic lysis – cell-based, P. falciparum Indochina, OD700, 1 h, primary screen (AID 1154); details: P. falciparum Indochina infected RBC osmotic lysis, higher = more signal, called active from +8 up or from −8 down
[14] = plasmodial surface anion channel blockers, osmotic lysis – cell-based, P. falciparum Indochina, OD700, 2 h, primary screen (AID 1155);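 note: lysis reports solute entry through the parasite surface anion channel PSAC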; details: P. falciparum Indochina infected erythrocytes, higher = more signal, called active from +8 up or from −8 down
[15] = changes in parasitized red cell lysis, either direction – P. falciparum Indochina, OD700, 3 h, PSAC antagonist project, primary screen (AID 1156); details: P. falciparum-infected erythrocytes, osmotic lysis, higher = more signal, called active from +8 up or from −8 down
[16] = plasmodial surface anion channel blockers, osmotic lysis – cell-based, P. falciparum Indochina, OD700, 18 h, primary screen (AID 1157); details: P. falciparum Indochina infected erythrocytes, osmotic lysis OD700, 18 h; higher = more signal, called active from +8 up or from −8 down
[17] = S6 kinase pathway phospho-S6 level changes – cell-based, A549, cytoblot, luminescence, serum-stimulated, primary screen (AID 1158); details: 5 h, higher = more signal;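 note: serum-stimulated A549 lung adenocarcinoma cells; signal is phosphorylated S6 detected by cytoblot immunostaining with HRP secondary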
[18] = target: NADPH oxidase 2 (Homo sapiens) (UniProt P04839); test: compounds shifting NOX2 Amplex Red fluorescence – cell-based, HEK293-NOX2, PMA-stimulated, NOX inhibitor project, primary screen (AID 1159); details: 45 min, higher = more signal, called active from +8 up or from −8 down; note: test concentration not given here
[19] = target: NADPH oxidase 4 (Homo sapiens) (UniProt Q9NPH5); test: compounds shifting NOX4 Amplex Red fluorescence – cell-based, HEK293-NOX4, tetracycline-induced, NOX inhibitor project, primary screen (AID 1160); details: HEK293-NOX4, Amplex Red H2O2 fluorescence, 45 min; higher = more signal, called active from +8 up or from −8 down
[20] = target: NADPH oxidase 5 (Homo sapiens) (UniProt Q96PH1); test: compounds shifting NOX5 Amplex Red fluorescence – cell-based, HEK293-NOX5, NOX inhibitor project, primary screen (AID 1161); details: HEK293-NOX5, ionomycin, 45 min, higher = more signal
Chain of NADPH oxidase 5 (Homo sapiens) (Q96PH1 whole entry, looked up): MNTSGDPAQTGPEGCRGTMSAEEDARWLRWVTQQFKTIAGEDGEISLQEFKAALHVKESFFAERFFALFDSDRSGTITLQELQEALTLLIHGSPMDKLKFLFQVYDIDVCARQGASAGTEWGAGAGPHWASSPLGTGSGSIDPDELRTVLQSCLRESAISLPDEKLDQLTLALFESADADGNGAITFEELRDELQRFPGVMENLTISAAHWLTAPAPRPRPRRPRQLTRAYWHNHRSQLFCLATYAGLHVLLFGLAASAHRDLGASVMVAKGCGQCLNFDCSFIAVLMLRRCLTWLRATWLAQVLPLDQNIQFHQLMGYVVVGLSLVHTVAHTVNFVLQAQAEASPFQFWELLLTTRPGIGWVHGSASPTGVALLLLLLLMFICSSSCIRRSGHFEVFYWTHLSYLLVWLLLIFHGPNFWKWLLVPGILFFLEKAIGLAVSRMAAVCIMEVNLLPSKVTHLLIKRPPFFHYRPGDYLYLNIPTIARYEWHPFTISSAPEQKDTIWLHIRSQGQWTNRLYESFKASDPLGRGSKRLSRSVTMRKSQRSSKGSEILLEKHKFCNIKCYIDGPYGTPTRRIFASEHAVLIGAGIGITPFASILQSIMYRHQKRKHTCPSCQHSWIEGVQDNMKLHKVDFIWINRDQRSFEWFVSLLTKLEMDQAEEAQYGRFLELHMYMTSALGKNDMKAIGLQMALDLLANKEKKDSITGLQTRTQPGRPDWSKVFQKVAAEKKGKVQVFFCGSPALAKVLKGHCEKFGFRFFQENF

Chain of NADPH oxidase 4 (Homo sapiens) (Q9NPH5 whole entry, looked up): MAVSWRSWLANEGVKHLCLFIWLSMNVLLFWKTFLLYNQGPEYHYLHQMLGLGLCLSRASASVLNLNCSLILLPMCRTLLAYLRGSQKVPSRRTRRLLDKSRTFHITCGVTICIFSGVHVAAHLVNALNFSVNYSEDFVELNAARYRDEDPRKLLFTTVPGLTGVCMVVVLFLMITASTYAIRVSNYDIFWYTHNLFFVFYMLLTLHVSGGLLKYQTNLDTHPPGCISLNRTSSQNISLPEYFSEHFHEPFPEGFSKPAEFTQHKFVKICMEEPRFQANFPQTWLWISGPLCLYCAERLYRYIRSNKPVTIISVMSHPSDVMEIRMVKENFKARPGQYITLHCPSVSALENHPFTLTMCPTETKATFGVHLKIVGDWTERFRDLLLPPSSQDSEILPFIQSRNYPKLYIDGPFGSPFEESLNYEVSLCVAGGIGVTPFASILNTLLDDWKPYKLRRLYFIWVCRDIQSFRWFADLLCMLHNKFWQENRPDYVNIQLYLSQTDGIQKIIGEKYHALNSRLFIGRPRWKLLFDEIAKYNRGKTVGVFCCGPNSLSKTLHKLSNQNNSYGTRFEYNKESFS
Chain of Streptavidin (Streptomyces avidinii) (P22629 whole entry, looked up): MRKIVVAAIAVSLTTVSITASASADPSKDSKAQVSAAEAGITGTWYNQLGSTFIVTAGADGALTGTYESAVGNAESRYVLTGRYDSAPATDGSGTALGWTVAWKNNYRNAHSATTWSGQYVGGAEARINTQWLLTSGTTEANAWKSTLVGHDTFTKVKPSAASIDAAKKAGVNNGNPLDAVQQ
Chain of NADPH oxidase 2 (Homo sapiens) (P04839 whole entry, looked up): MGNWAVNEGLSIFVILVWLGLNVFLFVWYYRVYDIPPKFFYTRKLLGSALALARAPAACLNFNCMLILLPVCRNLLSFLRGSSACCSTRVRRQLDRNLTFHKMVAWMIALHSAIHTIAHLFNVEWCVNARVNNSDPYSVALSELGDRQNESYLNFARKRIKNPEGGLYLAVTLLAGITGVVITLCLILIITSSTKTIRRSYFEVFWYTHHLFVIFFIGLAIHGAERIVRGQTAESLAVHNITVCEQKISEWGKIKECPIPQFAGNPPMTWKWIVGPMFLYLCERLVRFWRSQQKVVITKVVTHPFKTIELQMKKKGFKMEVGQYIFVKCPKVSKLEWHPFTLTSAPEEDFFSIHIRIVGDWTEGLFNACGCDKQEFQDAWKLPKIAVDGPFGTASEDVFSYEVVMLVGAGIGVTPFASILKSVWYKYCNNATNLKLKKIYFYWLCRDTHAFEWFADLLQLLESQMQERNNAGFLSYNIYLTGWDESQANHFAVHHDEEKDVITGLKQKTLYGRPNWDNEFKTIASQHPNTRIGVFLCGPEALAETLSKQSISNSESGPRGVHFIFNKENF
Chain of Torsin-1A (Homo sapiens) (O14656 whole entry, looked up): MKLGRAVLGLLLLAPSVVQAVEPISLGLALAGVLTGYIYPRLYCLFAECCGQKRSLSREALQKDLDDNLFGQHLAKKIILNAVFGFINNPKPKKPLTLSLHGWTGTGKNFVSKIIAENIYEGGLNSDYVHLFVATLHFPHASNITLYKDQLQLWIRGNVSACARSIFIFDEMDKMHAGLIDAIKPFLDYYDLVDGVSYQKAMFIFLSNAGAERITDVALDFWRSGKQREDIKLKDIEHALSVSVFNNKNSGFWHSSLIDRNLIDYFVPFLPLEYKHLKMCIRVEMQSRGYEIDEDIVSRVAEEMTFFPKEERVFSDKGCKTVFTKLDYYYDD

## CN1C(=O)C2C(C1=O)C1C=C(c3ccc(CO)cc3)C2C(C2CC2)N1Cc1cc2c(cc1Br)OCO2 (stereo not given)
[1]
  composite z-score: 0.164
[2]
  z-score: -5.17 (inactive)
[3]
  z-score: -0.401 (inactive)
[4]
  z-score: 0.622 (inactive)
[5]
  z-score: -1.62 (inactive)
[6]
  composite z-score: 1.75
[7]
  composite z-score: 0.138
Torsin-1A (Homo sapiens) [8]
  composite z-score: 1.16
Torsin-1A (Homo sapiens) [9]
  composite z-score: 1.65
[10]
  composite z-score: 0.796
[11]
  z-score: -0.515 (inactive)
[12]
  composite z-score: 0.464
[13]
  z-score: 19.5 (active)
[14]
  z-score: 3.1 (inactive)
[15]
  z-score: 1.2 (inactive)
[16]
  z-score: -0.898 (inactive)
[17]
  z-score: 1.05
[18]
  z-score: -1.18 (inactive)
[19]
  z-score: -1.04 (inactive)
[20]
  z-score: -0.488

## CN(C)CCCC[C@@H]1NC(=O)[C@H]2C[C@@H](C(=O)NCCCCCNC(=O)CS)[C@@H](c3ccc(O)cc3)N2C1=O
[1]
  composite z-score: -0.22
[2]
  z-score: -0.0046 (inactive)
[3]
  z-score: -0.315 (inactive)
[4]
  z-score: 0.683 (inactive)
[5]
  z-score: -0.0503 (inactive)
[6]
  composite z-score: -0.175
[7]
  composite z-score: -0.208
Torsin-1A (Homo sapiens) [8]
  composite z-score: -0.217
Torsin-1A (Homo sapiens) [9]
  composite z-score: 0.239
[10]
  composite z-score: 0.0878
[11]
  z-score: 0.445 (inactive)
[12]
  composite z-score: -0.0196
[13]
  z-score: 0.93 (inactive)
[14]
  z-score: 0.683 (inactive)
[15]
  z-score: -0.988 (inactive)
[16]
  z-score: 0.153 (inactive)
[17]
  z-score: -0.0137
[18]
  z-score: 0.394 (inactive)
[19]
  z-score: -0.265 (inactive)
[20]
  z-score: 0.877

## COC(=O)[C@@]1(Cc2ccc(F)cc2)[C@H]2c3cc(C(=O)N(C)C)n(CCCNc4ccc(C(F)(F)F)cc4Cl)c3C[C@H]2CN1C(=O)c1ccccc1
[1]
  composite z-score: 0.72
[2]
  z-score: -3.53 (inactive)
[3]
  z-score: -0.119 (inactive)
[4]
  z-score: -0.379 (inactive)
[5]
  z-score: 0.607 (inactive)
[6]
  composite z-score: 1.8
[7]
  composite z-score: 0.572
Torsin-1A (Homo sapiens) [8]
  composite z-score: -0.335
Torsin-1A (Homo sapiens) [9]
  composite z-score: 0.547
[10]
  composite z-score: -0.576
[11]
  z-score: -1.74 (inactive)
[12]
  composite z-score: 0.634
[13]
  z-score: 1.36 (inactive)
[14]
  z-score: 0.986 (inactive)
[15]
  z-score: 0.277 (inactive)
[16]
  z-score: 1.33 (inactive)
[17]
  z-score: -0.0991
[18]
  z-score: 0.844 (inactive)
[19]
  z-score: 0.619 (inactive)
[20]
  z-score: 0.897

## NC(=O)[C@@]1(CCS(=O)(=O)c2ccccc2)N=C(c2ccc(OCCCO)cc2)O[C@H]1c1ccccc1
[1]
  composite z-score: 0.211
[2]
  z-score: -5.04 (inactive)
[3]
  z-score: 0.814 (inactive)
[4]
  z-score: 0.0451 (inactive)
[5]
  z-score: -1.38 (inactive)
[6]
  composite z-score: 0.856
[7]
  composite z-score: 0.0872
Torsin-1A (Homo sapiens) [8]
  composite z-score: 0.699
Torsin-1A (Homo sapiens) [9]
  composite z-score: 0.799
[10]
  composite z-score: -1.2
[11]
  z-score: 1.24 (inactive)
[12]
  composite z-score: 0.254
[13]
  z-score: 19.7 (active)
[14]
  z-score: 2.48 (inactive)
[15]
  z-score: 1.4 (inactive)
[16]
  z-score: -0.898 (inactive)
[17]
  z-score: 2.09
[18]
  z-score: -3.88 (inactive)
[19]
  z-score: -1.85 (inactive)
[20]
  z-score: -1.61

## COC(=O)[C@@]1(Cc2ccc(OC)cc2)[C@H]2c3cc(C(=O)N4CCCC4)n(C[C@H](O)CO)c3C[C@H]2CN1C(=O)c1ccccc1
[1]
  composite z-score: 0.0149
[2]
  z-score: -0.132 (inactive)
[3]
  z-score: -0.389 (inactive)
[4]
  z-score: -0.365 (inactive)
[5]
  z-score: 0.294 (inactive)
[6]
  composite z-score: 0.528
[7]
  composite z-score: 0.0082
Torsin-1A (Homo sapiens) [8]
  composite z-score: -0.467
Torsin-1A (Homo sapiens) [9]
  composite z-score: 0.354
[10]
  composite z-score: -0.666
[11]
  z-score: -0.599 (inactive)
[12]
  composite z-score: 0.132
[13]
  z-score: 1.24 (inactive)
[14]
  z-score: -0.478 (inactive)
[15]
  z-score: 0.425 (inactive)
[16]
  z-score: 0.201 (inactive)
[17]
  z-score: 0.245
[18]
  z-score: 0.4 (inactive)
[19]
  z-score: 0.18 (inactive)
[20]
  z-score: -3.78

## O=C(NCc1ccccc1)[C@@H]1c2ccccc2C(=O)N(C2CCCCC2)[C@H]1c1ccc(CO)cc1
[1]
  composite z-score: 0.191
[2]
  z-score: -1.08 (inactive)
[3]
  z-score: 0.583 (inactive)
[4]
  z-score: 0.234 (inactive)
[5]
  z-score: 0.174 (inactive)
[6]
  composite z-score: -0.395
[7]
  composite z-score: -0.352
Torsin-1A (Homo sapiens) [8]
  composite z-score: 0.113
Torsin-1A (Homo sapiens) [9]
  composite z-score: 1.11
[10]
  composite z-score: 1.4
[11]
  z-score: -0.246 (inactive)
[12]
  composite z-score: -0.458
[13]
  z-score: 2.67 (inactive)
[14]
  z-score: 0.0744 (inactive)
[15]
  z-score: 0.473 (inactive)
[16]
  z-score: 0.475 (inactive)
[17]
  z-score: -0.127
[18]
  z-score: -0.245 (inactive)
[19]
  z-score: 0.684 (inactive)
[20]
  z-score: 0.725

## C=C[C@H](C)[C@H](O)c1ccc(OCCO)cc1
[1]
  composite z-score: -0.965
[2]
  z-score: -1.45 (inactive)
[3]
  z-score: 0.733 (inactive)
[4]
  z-score: -0.272 (inactive)
[5]
  z-score: 0.0034 (inactive)
[6]
  composite z-score: -1.29
[7]
  composite z-score: -0.209
Torsin-1A (Homo sapiens) [8]
  composite z-score: -2.73
Torsin-1A (Homo sapiens) [9]
  composite z-score: -1.99
[10]
  composite z-score: -0.773
[11]
  z-score: 1.05 (inactive)
[12]
  composite z-score: -0.553
[13]
  z-score: 1.09 (inactive)
[14]
  z-score: 0.521 (inactive)
[15]
  z-score: 1.62 (inactive)
[16]
  z-score: 0.402 (inactive)
[17]
  z-score: 0.156
[18]
  z-score: 0.218 (inactive)
[19]
  z-score: -0.187 (inactive)
[20]
  z-score: -0.112

## CC(C)CNC(=O)[C@@]1(C)c2ccccc2C(=O)N(C(C)C)[C@H]1c1ccc(CO)cc1
[1]
  composite z-score: -0.16
[2]
  z-score: 1.09 (inactive)
[3]
  z-score: 0.15 (inactive)
[4]
  z-score: -0.179 (inactive)
[5]
  z-score: -0.568 (inactive)
[6]
  composite z-score: -1.36
[7]
  composite z-score: -0.187
Torsin-1A (Homo sapiens) [8]
  composite z-score: -0.633
Torsin-1A (Homo sapiens) [9]
  composite z-score: -1.63
[10]
  composite z-score: -0.542
[11]
  z-score: -0.144 (inactive)
[12]
  composite z-score: 0.045
[13]
  z-score: 1.54 (inactive)
[14]
  z-score: 0.344 (inactive)
[15]
  z-score: 0.24 (inactive)
[16]
  z-score: -0.0642 (inactive)
[17]
  z-score: -0.53
[18]
  z-score: -0.93 (inactive)
[19]
  z-score: 0.227 (inactive)
[20]
  z-score: -0.85

## COCCCNC(=O)[C@@]1(Sc2ccc(C)cc2)CC(=O)N(Cc2ccccc2)[C@@H]1c1ccc(CO)cc1
[1]
  composite z-score: -0.114
[2]
  z-score: 0.101 (inactive)
[3]
  z-score: -0.578 (inactive)
[4]
  z-score: -0.438 (inactive)
[5]
  z-score: 0.579 (inactive)
[6]
  composite z-score: -0.82
[7]
  composite z-score: -0.0193
Torsin-1A (Homo sapiens) [8]
  composite z-score: 0.366
Torsin-1A (Homo sapiens) [9]
  composite z-score: -0.607
[10]
  composite z-score: -0.168
[11]
  z-score: 0.186 (inactive)
[12]
  composite z-score: -1.12
[13]
  z-score: 1.25 (inactive)
[14]
  z-score: 0.505 (inactive)
[15]
  z-score: 1.14 (inactive)
[16]
  z-score: 0.107 (inactive)
[17]
  z-score: -0.0519
[18]
  z-score: 0.462 (inactive)
[19]
  z-score: 0.917 (inactive)
[20]
  z-score: 0.162
